Laboratory results reported in ChEMBL document CHEMBL4513135, “CO-ADD screening of IQOG CSIS (Spain) compounds”.
Results with a measured potency or affinity are listed apart.

Experiments:
Klebsiella pneumoniae = conditions: Concentration 32 ug.mL-1; ASSAY_TEST Inhibition of Bacterial Growth; detection method Absorption (OD600); MEDIA CAMHB; plate type 384well; NBS; CORNING #3640; time 18 hr
Candida albicans = conditions: 32 ug/mL
Cryptococcus neoformans = conditions: Concentration 32 ug.mL-1; ASSAY_TEST Inhibition of Fungal Growth; detection method Resazurin; Absorption (OD600-OD570); plate type 384well; NBS; CORNING #3640

Row | Compound | Inhibition (Klebsiella pneumoniae) [%] | Inhibition (Candida albicans) [%] | Inhibition (Cryptococcus neoformans) [%]
1 | Cc1nc2c(cc1C#N)c(N)nn2C | 19.03 | 3.97 | -10.85
2 | CC(=O)n1cc(/C=C2\N=C(c3ccccc3)OC2=O)c2ccccc21 | 0.98 | 1.66 | -2.55
3 | COc1ccc(C2c3ccc4ccccc4c3Oc3nc4c(c(N)c32)CCCC4)c(OC)c1 (configuration not stated) | 4.09 | 0.01 | -0.17
4 | O=C(N/N=C/Cc1ccccc1)c1cc2ccccc2n1Cc1ccccc1 | 4.61 | 1.98 | -1.83
5 | COc1ccccc1C1C(C#N)=C(N)Oc2c1ccc1ccccc21 (configuration not stated) | 8.71 | 1.78 | -34.5
6 | COc1cccc(C2c3c(nc4c(c3N)CCCC4)Oc3ccc4ccccc4c32)c1 (configuration not stated) | 7.83 | -0.15 | -0.19
7 | COc1ccccc1C1C(C#N)=C(N)Oc2[nH]nc(C)c21 (configuration not stated) | 0.76 | 2.02 | -7.07
8 | CNC(=O)NC1(C(=O)O)CC1c1ccccc1 (configuration not stated) | 13.01 | 0.9 | -2.43
9 | C#CCNc1ccc(Cl)nn1 | 15.08 | 3.36 | -43.23
10 | O=C1NC(=S)N/C1=C\c1c[nH]c2ccccc12 | 4.51 | -0.31 | -1.8
11 | CC(=O)C(=Cc1ccccc1)C(=O)O[C@H]1C[C@H](C)CC[C@H]1C(C)C | 13.75 | 10.8 | -6.7
12 | C#CCNc1nc(NCCCC2CCN(Cc3ccccc3)CC2)c(C#N)cc1C#N.Cl | -17.1 | 1.71 | -40.38
13 | Cn1ccnc1C1c2ccc3ccccc3c2Oc2nc3c(c(N)c21)CCCCC3 (configuration not stated) | 8.79 | 1.99 | -67.84
14 | COc1ccc2c(c1)cc(CO)n2C | 4.36 | 3.54 | -5.23
15 | CCOc1nc2nc(C)c(C=C3CCN(Cc4ccccc4)CC3)cc2c(-c2ccccc2)c1C#N | 20.16 | 2.44 | -63.91
16 | N#CC1=C(Cl)Oc2ccc3ccccc3c2C1c1ccccc1 (configuration not stated) | 13.06 | 2.47 | -4.84
17 | N#Cc1c(N)nc(NC2CCN(Cc3ccccc3)CC2)c(C#N)c1-c1ccccc1 | 9.32 | 2.69 | -66.18

Row | Compound | Inhibition (Klebsiella pneumoniae) [%] | Inhibition (Candida albicans) [%] | Inhibition (Cryptococcus neoformans) [%]
18 | Cn1ccnc1C1c2ccc3cccnc3c2Oc2nc3c(c(N)c21)CCCCC3 (configuration not stated) | 9.25 | 2.52 | -79.42
19 | N#CC1=C(N)Oc2c(ccc3ccccc23)C1c1ccc(Cl)c(Cl)c1 (configuration not stated) | -23.32 | 1.53 | -2.77
20 | C#CCN(C)c1nc(NCCCC2CCN(Cc3ccccc3)CC2)c(C#N)cc1C#N | -7.79 | 3.51 | -58.85
21 | Cn1ccnc1C1C(C#N)=C(N)Oc2c1ccc1cccnc21 (configuration not stated) | 9.74 | 0.91 | -53.28
22 | CCOC(=O)c1cc2cc(O)ccc2n1C(=O)OC(C)(C)C | 2.98 | 1.56 | -9.8
23 | CNCc1cc2cc(OC)ccc2n1C.Cl | 8.64 | -1.26 | 1.35
24 | COc1nc(Cl)c(C#N)c(-c2ccccc2)c1C#N | 0.27 | 31.9 | -41.05
25 | Cc1ccc(C(O)SNNc2ncnc3c2cnn3-c2ccccc2)cc1 (configuration not stated) | 7.03 | 2.59 | -4.5
26 | Nc1n[nH]c2c1C(c1ccccc1)CC(=O)N2 (configuration not stated) | 23.2 | 1.67 | -57.28
27 | COc1ccc(C2c3c(ccc4ccccc34)OC(=NBr)C2(Br)C#N)cc1 (configuration not stated) | 26.17 | 10.1 | -63.65
28 | CC(C)(C)OC(=O)Nc1ccccn1 | 24.53 | 0.46 | -68.78
29 | CN(Cc1cn(Cc2ccccc2)nn1)Cc1cc2cc(OCCCC3CCN(Cc4ccccc4)CC3)ccc2n1C | 4.39 | 2.75 | -73.92
30 | O[C@H]1CC[C@H](NCc2ccccc2)CC1 | 16.79 | -0.77 | -37.74
31 | C#CCNc1nc(NCC#C)c(C#N)cc1C#N | -4.98 | 3.76 | 23.66
32 | CCCC(C)NNC(=O)c1cc2ccccc2[nH]1 (configuration not stated) | -0.18 | 0.67 | -3.77
33 | Cc1nc2c3c(C)nn(-c4ccccc4)c3ncn2n1 | 13.92 | -0.04 | -2.13
34 | CC(=O)/C=C/C1CCN(Cc2ccccc2)CC1 | 7.64 | 0.43 | -60.96
